# Values joined by “and” are separate entries in the source; they are usually repeats but may differ in a detail not shown here. Identical values can stand only once. Results filed as inconclusive are left out. Active and inactive are the calls of the source. Calls come from the whole dose curve; as a rule, active = well fitted activation curve with a large enough effect; inconclusive = small, poorly fitted or top-dose-only effect; inactive = no such curve, though single readings can be large or run the other way.
# Assay: qHTS for small molecules that induce genotoxicity in ELG1 expressing cells: Confirmatory Assay for Cherry-picked Compounds; note: nearly all actives have a fitted effect of over 35% in size
# Conditions: ELG1-luciferase reporter cells, luminescence, 16 h; series mostly up to 46.1 µM
# Description: Cancer cells divide rapidly compared to normal cells in the body. During cell division, cancer cells need to duplicate their genome by DNA replication. The failure of genome duplication leads to cancer cells' death. Therefore, inhibitors of DNA replication could specifically kill cancer cells. Based on this concept, many chemotherapeutic agents were developed and have been used to treat cancer patients. However, there are a limited number of agents available in the clinical setting, and some of those that do exist have low efficacy and severe side effects. Therefore, if we can find the compounds that effectively block DNA replication either by directly damaging DNA or by inhibiting other cellular mechanisms, the options for cancer treatment will be broadened. We developed a quantitative high-throughput ELG1-luciferase reporter gene assay. Since the level of human ELG1 protein is enhanced in response to genetic stresses, increases in luciferase activity can be used to identify compounds that cause genetic stress. The data herein is the result of the confirmation assay against the cherry picked compounds selected from the primary qHTS (AID 504466). Activation is the desired outcome for this assay. NIH Chemical Genomics Center [NCGC] NIH Molecular Libraries Probe Centers Network [MLPCN] MLPCN Grant: MH092164 Assay Provider: Kyungjae Myung, National Human Genome Research Institute, NIH
# For genotoxicity screening, 2,000 cells/ well (5 uL volume) were dispensed into white, solid-bottom 1536-well plates using a solenoid-based dispenser. Following transfer of 23 nL compound or DMSO vehicle by a pin tool, the plates were incubated 16 hr at 37 C, 5% CO2. Five microliter of ONE-Glo reagent (Promega) was then added to each plate. The assay plates were incubated for 30 min at room temperature followed by quantification of the luciferase activity using the PerkinElmer ViewLux CCD-based plate reader.
# Potency is the fitted concentration of half-maximal effect.
row,Structure (SMILES),Potency
1,O=C1CCc2cc(NS(=O)(=O)c3ccccc3)cc3c2N1CCC3,inactive
2,CCn1c(=O)n(CC)c2cc(S(=O)(=O)N3CCCCC3)c(C)cc21,inactive
3,O=C(OCC(=O)N1CCc2ccccc2C1)c1c(F)cccc1Cl,9.96 µM (active)
4,O=C(CSCC(=O)N1CCN(c2ccccc2)CC1)Nc1nc(-c2ccc(Cl)s2)cs1,inactive
5,O=C1CCN(Cc2ccccc2)C=C1c1ccc2ccccc2c1,14.1 µM (active)
6,CN(C)c1ccc(/C=C2\CCc3ccccc32)cc1,1.58 µM (active)
7,Cc1cc(C(=O)Nc2ccc(Br)cn2)sc1C,2.5 µM (active)
8,CCOC(=O)N1CCN(C(=O)CSCC(=O)Nc2nc(-c3ccc(-c4ccccc4)cc3)cs2)CC1,inactive
9,Cc1nc(Nc2nc3ccccc3o2)nc2c1CCCC2,0.706 µM (active)
10,Cc1cc(C(=O)COC(=O)C2=COCCO2)c(C)n1-c1ccccc1,0.25 µM (active)
11,CCn1c(=O)n(CC)c2cc(S(=O)(=O)N3CCC(c4ccccc4)CC3)ccc21,inactive
12,COc1ccc(-c2cc3cc(F)ccc3cn2)cc1,2.23 µM (active)
13,CNC(=O)c1cc(-c2cccs2)on1,inactive
14,Cc1ccc(C(=O)NN=CC(=O)c2ccccc2)c(C)c1,6.28 µM (active)
15,COCC(C)n1c(C)cc(C(=O)COC(=O)c2cc(=O)[nH]c3ccccc23)c1C (stereo not given),2.23 µM (active)
16,O=C(Nc1ccccn1)c1sc2ccccc2c1Cl,0.223 µM (active)
17,CC(=O)NC12CC3CC(C1)CC(C(=O)OCC(=O)c1cc(C)n(C)c1C)(C3)C2,2.81 µM (active)
18,c1ccc(-c2cc3cc4c(cc3cn2)OCO4)cc1,2.81 µM (active)
19,O=C(c1cc2ccccc2[nH]1)c1cc2cc(O)ccc2[nH]1,7.05 µM (active)
20,CN(C)c1ccccc1-c1csc(N2CCC(C(N)=O)CC2)n1,1.99 µM (active)

row,Structure (SMILES),Potency
1,Cc1ccc(C(=O)Cn2c3c(sc2=N)CCCC3)cc1,0.141 µM (active)
2,Cc1ccc(C)c(N2CCN(C(=O)CCc3nc(-c4cccc(Cl)c4)no3)CC2)c1,12.5 µM (active)
3,O=C(CSc1nnc(-c2cccnc2)o1)Nc1ccccn1,9.12 µM (active) and 8.89 µM (active)
4,COc1ccc(C2CC(c3ccncc3)=NN2c2ccc(S(N)(=O)=O)cc2)cc1 (stereo not given),17.7 µM (active)
5,Cn1cccc1C(=O)OCC(=O)Nc1ccc2c(c1)OCCO2,0.706 µM (active)
6,COc1ccc2cc(C[C@@H]3CC[C@@H](CO)O3)ccc2c1,12.5 µM (active)
7,CNc1ccc(/C=C2\C=Cc3ccccc32)cc1,0.792 µM (active)
8,Cc1noc(C)c1-c1ccc2ncnc(NCc3ccc(F)c(F)c3)c2c1,15.8 µM (active)
9,COc1cc(/C=C(\C#N)C(=O)Nc2cccc(C(=O)O)c2)ccc1OCc1ccc(Cl)cc1,8.89 µM (active)
10,COc1ccccc1/C=C/c1nc2ccccc2o1,3.53 µM (active)
11,Fc1ccccc1-c1nc(-c2ccc(-c3nn[nH]n3)cc2)no1,7.91 µM (active)
12,Cc1ccc2c(c1)sc1nc(=O)n(-c3ccccc3)c(=O)n12,3.54 µM (active)
13,CN(C)c1ccc(/C=C2\C=Cc3ccccc32)c(F)c1,1.41 µM (active)
14,CN(C)c1ccc(/C=C/c2ccnc3ccc(F)cc23)cc1,0.354 µM (active)
15,N#C/C(=C\c1cccnc1)c1ccccn1,inactive
16,CN(C)c1cccc(-c2nnc(N3CCC(C(N)=O)CC3)s2)c1,4.99 µM (active)
17,CC(=O)OCC1=C[C@H]2[C@@H]3C(C)(C)[C@]3(OC(C)=O)C[C@@H](C)[C@]2(O)[C@@H]2C=C(C)C(=O)[C@@]2(O)C1,2.23 µM (active)
18,CC(=O)Nc1ccc(/C=C/c2sc3ccccc3[n+]2CCCCI)cc1,22.3 µM (active)
19,Cc1ccc2c(c1)sc1nc(=O)n(-c3ccc(Cl)c(Cl)c3)c(=O)n12,inactive
20,CN(C)c1ccc(/C=C/c2ccc3ccccc3[n+]2[O-])cc1,0.0792 µM (active)

# — PubChem BioAssay AID720565 (National Center for Advancing Translational Sciences (NCATS), 2013)
